Laboratory results from PubChem BioAssay AID1159580 (chemical genetic matrix, 2015).
Several values for one entry are separate records, joined by “and”; a condition that tells them apart may be missing. Identical values can stand only once. The campaign covered roughly 5,500 compounds. About 2,000 (36%) were called active. Not shown: some 18% with an inconclusive outcome. Cut-off read from the data, not from the text of the source: active = normalized growth mostly below about 0.91 (no sharp cut-off); inconclusive = no clear call, values can overlap the other calls; inactive = mostly above about 0.92. The list shows a part of the results.

Assay: chemical genetic growth profiling, strain panel (AID 1159580);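 note: tested at 20 µM; growth read once vehicle control cultures reached saturation at 30 °C; 1 = growth at the plate median or of vehicle wells; lower values mean less growth of the strain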
Settings: S. cerevisiae deletion strains, growth OD

Measured: normalized growth

C[C@H]1[C@H]2CCC3C4CC=C5C[C@@H](N(C)C)CC[C@]5(C)C4CC[C@@]32CN1C (stereo partly specified)
inactive: locus YAL013W, strain DEP1, hits give low values 0.994 | locus YAL021C, strain ccr4, hits give low values 1.01 | locus YAL026C, strain drs2, hits give low values 0.997 | locus YAL030W, strain snc1, hits give low values 0.996 | locus YBL061C, strain skt5, hits give low values 0.995 | locus YBR009C, strain hhf1, hits give low values 0.95 | locus YBR021W, strain FUR4, hits give low values 1 | locus YBR023C, strain chs3, hits give low values 0.994 | locus YBR171W, strain sec66, hits give low values 0.983 | locus YBR229C, strain ROT2, hits give low values 0.956 | locus YBR231C, strain swc5, hits give low values 0.972 | locus YBR279W, strain paf1, hits give low values 0.994 | locus YCL011C, strain gbp2, hits give low values 0.988 | locus YCL016C, strain dcc1, hits give low values 0.986 | locus YCL029C, strain bik1, hits give low values 0.988 | locus YCL061C, strain MRC1, hits give low values 0.994 | locus YCL069W, strain vba3, hits give low values 1 | locus YCR088W, strain abp1, hits give low values 0.996 | locus YDL005C, strain med2, hits give low values 0.992 | locus YDL035C, strain GPR1, hits give low values 0.949 | locus YDL040C, strain nat1, hits give low values 0.974 | locus YDL074C, strain BRE1, hits give low values 1.01 | locus YDL101C, strain DUN1, hits give low values 0.989 | locus YDL134C, strain PPH21, hits give low values 0.958 | locus YDL185W, strain tfp1, hits give low values 0.999 | locus YDL192W, strain arf1, hits give low values 0.984 | locus YDR001C, strain nth1, hits give low values 0.993 | locus YDR069C, strain doa4, hits give low values 0.976 | locus YDR101C, strain arx1, hits give low values 1.04 | locus YDR137W, strain rgp1, hits give low values 0.994 | locus YDR150W, strain NUM1, hits give low values 0.981 | locus YDR159W, strain sac3, hits give low values 0.941 | locus YDR162C, strain NBP2, hits give low values 0.989 | locus YDR195W, strain ref2 0.945 | locus YDR297W, strain sur2, hits give low values 1 | locus YDR318W, strain mcm21, hits give low values 0.957 | locus YDR334W, strain swr1, hits give low values 0.996 | locus YDR335W, strain msn5, hits give low values 0.992 | locus YDR388W, hits give low values 0.984 | locus YDR502C, strain sam2, hits give low values 0.977 | locus YEL003W, strain gim4, hits give low values 0.994 | locus YEL037C, strain rad23, hits give low values 0.999 | locus YEL061C, strain CIN8 (second series), hits give low values 0.992 | locus YEL061C, strain CIN8, hits give low values 0.991 | locus YER015W, strain faa2, hits give low values 0.986 | locus YER016W, strain bim1, hits give low values 0.988 | locus YER110C, hits give low values 0.99 | locus YER111C, strain swi4, hits give low values 0.992 | locus YER155C, strain BEM2 (second series), hits give low values 0.867 | locus YER155C, strain BEM2, hits give low values 0.999 | locus YER167W, strain BCK2, hits give low values 0.999 | locus YFR010W, strain ubp6, hits give low values 0.997 | locus YGL078C, strain dbp3, hits give low values 0.996 | locus YGL086W, strain mad1, hits give low values 1.02 | locus YGL167C, strain pmr1, hits give low values 0.981 | locus YGL173C, strain kem1, hits give low values 0.99 | locus YGL227W, strain vid30, hits give low values 0.985 | locus YGL240W, strain doc1, hits give low values 0.967 | locus YGL248W, strain PDE1, hits give low values 0.965 | locus YGL253W, strain hxk2, hits give low values 0.974 | locus YGR078C, strain PAC10, hits give low values 0.981 | locus YGR135W, strain pre9, hits give low values 0.968 | locus YGR252W, strain gcn5, hits give low values 0.939 | locus YHR013C, strain ard1, hits give low values 0.918 | locus YHR027C, strain rpn1, hits give low values 0.997 | locus YHR030C, strain SLT2, hits give low values 1 and 1.01 | locus YHR079C, strain IRE1 (second series), hits give low values 0.996 | locus YHR079C, strain IRE1, hits give low values 1.01 | locus YHR094C, strain hxt1, hits give low values 0.975 | locus YHR129C, strain ARP1, hits give low values 0.994 | locus YHR142W, strain chs7, hits give low values 0.99 | locus YHR200W, strain rpn10, hits give low values 0.986 | locus YIL066C, strain RNR3, hits give low values 0.986 | locus YIL073C, strain SPO22, hits give low values 0.957 | locus YIL125W, strain kgd1, hits give low values 0.995 | locus YIR030C, strain dcg1, hits give low values 0.999 | locus YJL092W, strain hpr5, hits give low values 0.992 | locus YJL095W, strain BCK1 (second series), hits give low values 0.991 | locus YJL095W, strain BCK1, hits give low values 0.963 and 0.999 | locus YJL115W, strain asf1, hits give low values 1 | locus YJL129C, strain trk1, hits give low values 0.99 | locus YJL134W, strain LCB3, hits give low values 0.993 | locus YJL154C, strain vps35, hits give low values 1 | locus YJL164C, strain tpk1, hits give low values 0.996 | locus YJL166W, strain qcr8, hits give low values 0.986 | locus YJL168C, strain set2, hits give low values 0.993 | locus YJL187C, strain SWE1 (second series), hits give low values 0.98 | locus YJL187C, strain SWE1, hits give low values 0.994 | locus YJR043C, strain POL32, hits give low values 0.993 | locus YJR066W, strain TOR1, hits give low values 0.958
active: locus YDR392W, strain spt3, hits give low values 0.551
